Inconclusive results are not listed. Where a call stands in place of a potency, no number is given. Calls of active or inactive are those of the source. Calls come from the whole dose curve; as a rule, active = well fitted inhibition curve with a large enough effect; inconclusive = small, poorly fitted or top-dose-only effect; inactive = no such curve, though single readings can be large or run the other way.

The nature of this assay: P-glycoprotein substrates identified in KB-3-1 adenocarcinoma cell line, qHTS therapeutic library screen (AID 1346986). Note: nearly all actives have a fitted effect of over 60% in size. The following applies: KB-3-1 parental cells viability, CellTiter-Glo, 72 h; series mostly up to 44.5 µM. The gist of the method: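 Cells seeded 500/well in DMEM/10% FCS; compounds pinned in dose-response; 72 h incubation; CellTiter-Glo added, 5 min, luminescence. KB-8-5-11 run ±tariquidar to test reversal of P-gp resistance.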
With `CC(=O)OC1C(CO)OC(O[C@H]2[C@H](OC(=O)[C@]34CCC(C)(C)C[C@H]3C3=CCC5[C@@]6(C)CC[C@H](O[C@@H]7O[C@H](C(=O)O)[C@@H](O)[C@H](O[C@@H]8OC[C@@H](O)[C@H](O)[C@H]8O)[C@H]7O[C@@H]7O[C@H](CO)[C@H](O)[C@H](O)[C@H]7O)[C@@](C)(C=O)C6CC[C@@]5(C)[C@]3(C)C[C@H]4O)O[C@H](C)[C@H](OC3OC(C)C(OC4OCC(O)C(O)C4O)C(O)C3O)[C@@H]2O)C(O)C1O` (stereo partly drawn), the outcome is “inactive [at 9.29 µM]”.

As to `COc1cc(C)c(C(=O)O[C@@H]2[C@H](O)[C@@H](CO)O[C@H]2n2ccc(=O)[nH]c2=O)c(OC)c1`, the Potency result is “inactive”.

As to `Cc1noc2c1-c1ccccc1C(c1ccc(Cl)cc1)=N[C@H]2CC(N)=O`, the Potency entry was “inactive”.

Consider `O=C(O[C@@H]1O[C@H](CO)[C@@H](O)[C@H](O)[C@H]1O)c1ccccc1`, for which the Potency entry is “inactive”.

In the case of `COc1ccnc2[nH]cc(C(=O)C(=O)N3CCN(C(=O)c4ccccc4)CC3C)c12` (stereo not drawn), the Potency entry is “inactive”.

Take `CC(=O)c1ccc(O[C@@H]2OC[C@@H](O)[C@H](O)[C@H]2O[C@]2(CO)O[C@H](CO)[C@@H](O)[C@@H]2O)c(O)c1`: the Potency result is “inactive”.

Regarding `CC(C)=CCC/C(C)=C/CO[C@@H]1O[C@H](CO[C@@H]2O[C@@H](CO)[C@H](O)[C@H]2O)[C@@H](O)[C@H](O)[C@H]1O`, the Potency entry is “inactive”.

On to `Cc1occc(=O)c1O[C@@H]1O[C@H](CO[C@@H]2OC[C@](O)(CO)[C@H]2O)[C@@H](O)[C@H](O)[C@H]1O`, for which the Potency result was “inactive”.

In the case of `C=C1CCC2(OC1)OC1CC3C4CC=C5CC(O)CC(O[C@@H]6OC[C@H](OC(=O)C(O)C(C)CC)[C@H](O)[C@H]6O[C@@H]6O[C@@H](C)[C@H](O)[C@@H](O)[C@H]6O)C5(C)C4CCC3(C)C1C2C` (stereo partly drawn), the outcome is “inactive [at 9.29 µM]”.

For the compound `C=CC(C)(C)C12Nc3c(ccc4c3OC(C)(C)C=C4)C1(O)CC1C(=O)N3CCCC3C(=O)N12` (stereo not drawn), the Potency result is “inactive”.

In the case of `C/C=C/C=C/[C@@H]1O[C@](O)([C@H](CC)C(=O)NC/C=C/C=C(\C)[C@@H](OC)[C@@H](C)[C@@H]2O[C@H](/C=C/C=C/C=C(\C)C(=O)c3c(O)ccn(C)c3=O)[C@H](O)[C@@H]2O)[C@H](O)[C@H](O)C1(C)C`, the outcome is “inactive [at 9.29 µM]”.

`CC1=C2CC(C)(C)CC2C(O)C2=C(C1)C(=O)OC2O` (stereo not drawn): the Potency entry was “inactive”.

On to `C=CC(C)(O)CC/C=C(\C)C(=O)O[C@@H]1[C@@H](O)[C@H](OC(C)(C=C)CC/C=C(\C)C(=O)O[C@@H]2O[C@H](CO)[C@@H](O)[C@H](O)[C@H]2O)O[C@H](CO)[C@H]1OC(=O)/C(C)=C/CCC(C)(O)C=C` (stereo partly drawn), for which the outcome was “inactive [at 9.29 µM]”.

For `C[C@@H]1O[C@@H](O[C@@H]2[C@@H](O)[C@H](O[C@H]3[C@H](O[C@H]4CC[C@@]5(C)C(CC[C@]6(C)C5CC=C5[C@@H]7CC(C)(C)CC[C@]7(C(=O)O[C@@H]7O[C@H](CO)[C@@H](O)[C@H](O)[C@H]7O)CC[C@]56C)C4(C)C)O[C@H](C(=O)O)[C@@H](O)[C@@H]3O)OC[C@H]2O)[C@H](O)[C@H](O)[C@H]1O` (stereo partly drawn), the outcome is “inactive [at 9.29 µM]”.

Regarding `C=C(CO)C(=O)O[C@H]1C[C@@]23O[C@@H]2CC/C(=C/[C@H]2OC(=O)C(=C)[C@H]12)CO[C@H]3O`, the Potency entry was “inactive”.

Take `CC1=CC(=O)C2C(C)(C)CCC[C@]2(C)[C@H]1CC[C@H](C)CC(=O)O` (stereo partly drawn): the Potency result was “inactive”.

Turning to `CC1CCCCCCCc2cc(O)cc(O)c2C(=O)O1` (stereo not drawn), the Potency entry is “inactive”.

Regarding `CC(=C\C(C)O)/C=C(\C)C(=O)CC1CC(CC(N)=O)CC(=O)O1` (stereo not drawn), the Potency result is “inactive”.

Take `C/C=C(\C)C(=O)OCC1OC(OCC2OC(OC3(CO)OC(CO)C(O)C3O)C(O)C(O)C2O)C(O)C(O)C1O` (stereo not drawn): the Potency result is “inactive”.

Consider `CC(CCc1ccc(O)cc1)O[C@@H]1O[C@H](CO[C@@H]2OC(CO)[C@H](O)[C@H]2O)[C@@H](O)[C@H](O)[C@H]1O` (stereo partly drawn), for which the Potency entry is “inactive”.

Consider `CC12CC(O)C(O)C=C1c1cc(O)cc(O)c1C(=O)O2` (stereo not drawn), for which the Potency entry was “inactive”.

Regarding `CC1(C)C[C@H](O)C[C@@]2(C)[C@H]1[C@H](O)C=C1COC(=O)[C@@]12O`, the Potency entry is “inactive”.

As for `C[C@@]12CC3(S(=O)(=O)O)OC(O1)[C@]1(COC(=O)c4ccccc4)[C@H]3C[C@]21O[C@@H]1O[C@H](CO)[C@@H](O)[C@H](O)[C@H]1O`, the Potency result was “inactive”.

As for `COc1cc(/C=C/C(=O)O[C@H]2[C@@H]3C=CO[C@@H](O[C@@H]4O[C@H](CO)[C@@H](O)[C@H](O)[C@H]4O)[C@@H]3[C@@]3(CO)O[C@@H]23)ccc1O`, the Potency result is “inactive”.

On to `CCc1cccc2c3c([nH]c12)[C@@](CC)(CC(=O)O)OCC3`, for which the Potency entry is “inactive”.

For the compound `COC(=O)C1=CO[C@@H](O[C@@H]2O[C@H](CO[C@@H]3O[C@H](CO)[C@@H](O)[C@H](O)[C@H]3O)[C@@H](O)[C@H](O)[C@H]2O)[C@@H]2C(CO)=CC[C@H]12`, the Potency entry is “inactive”.

Consider `CC(C)C1NC(=O)C2CCCN2C1=O` (stereo not drawn), for which the Potency entry is “inactive”.

`COc1cnc(-n2cnc(C)n2)c2[nH]cc(C(=O)C(=O)N3CCN(C(=O)c4ccccc4)CC3)c12`: the Potency result was “inactive”.

Regarding `CC1(C)CC[C@]2(C(=O)O[C@@H]3O[C@H](CO)[C@@H](O)[C@H](O)[C@H]3O)CC[C@]3(C)C(=CCC4[C@@]5(C)CC[C@H](OC6OC(C(=O)O)C(OC7OC(CO)C(O)C(O)C7O)C(O)C6O)C(C)(C)C5CC[C@]43C)C2C1` (stereo partly drawn), the outcome was “inactive [at 9.29 µM]”.

As for `C=CC1(C)CC2CCC3C(C)(C(=O)O)CCCC3(C)C2=CC1=O` (stereo not drawn), the Potency entry is “inactive”.

For `O=C(O)/C=C/c1ccc2occc2c1O[C@@H]1O[C@H](CO)[C@@H](O)[C@H](O)[C@H]1O`, the Potency entry is “inactive”.

In the case of `C[C@@H]1O[C@@H](O[C@H]2[C@H](O)[C@@H](O)[C@H](OC[C@H]3O[C@@H](OC(=O)[C@]45CCC(C)(C)C[C@H]4C4=CCC6[C@@]7(C)C[C@@H](O)[C@H](O)[C@@](C)(CO)C7[C@H](O)C[C@@]6(C)[C@]4(C)CC5)[C@H](O)[C@@H](O)[C@@H]3O)O[C@@H]2CO)[C@H](O)[C@H](O)[C@H]1O` (stereo partly drawn), the outcome was “inactive [at 9.29 µM]”.

`O=C(NCCN1CCCC1)c1cc(-c2ccc(CN3CCOCC3)cc2)nc2ccc(F)cc12`: the Potency entry was “inactive”.

As for `COC(=O)C1=CO[C@@H](O[C@@H]2O[C@H](CO)[C@@H](O)[C@H](O)[C@H]2O)[C@@H]2[C@@H](CO)[C@@H](O)C(O)[C@H]12` (stereo partly drawn), the Potency result is “inactive”.

In the case of `C/C(=C\C(=O)C[C@@]12C(=O)O[C@]3(C)CC[C@H]1C[C@H]23)C(N)=O`, the Potency result is “inactive”.

For the compound `C=C1[C@@H]2CC[C@@]3(C)[C@H](c4ccoc4)OC(=O)C[C@]13O[C@H]1CC(=O)C(C)(C)[C@H](C(O)C(=O)OC)[C@]12C` (stereo partly drawn), the Potency entry is “inactive”.

For the compound `COc1ccc(/C=C/C(N)=O)cc1OC`, the Potency result is “inactive”.

With `Cc1cc(CO)c(O)c(C(=O)CC2CC(=O)NC(=O)C2)c1`, the Potency result is “inactive”.

The values above are taken from PubChem BioAssay (NCATS).
